Values joined by “and” are separate entries in the source; they are usually repeats but may differ in a detail not shown here. Equal entries are not always repeated. Structures can show the parent of a compound that is named as a salt.
Tests used:
Assay in all cases: cell viability relative to vehicle control; higher = less cytotoxic
Conditions in all cases: 10 µM
K562 = system: K562
Outline: (§1)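 After removal of identity-inconsistent compounds, the Selleck bioactive, kinase and epigenetic probe libraries were screened on CRISPR-edited mutant clones and isogenic wild-type clones of four leukaemia lines. Plates were 384-well, each well holding 2000 cells in 50 µL medium and receiving a single 10 µM acoustically dispensed dose. CellTiter-Glo luminescence was read 48 h later, after the supernatant was taken off. Genedata Screener was used to express viability as percent of the on-plate vehicle control.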

MARIMO = system: MARIMO
Outline: as §1

MOLM14 = system: MOLM14
Outline: as §1

OCI-AML2 = system: OCI-AML2
Outline: as §1

| SMILES | cell viability (K562; SRSF2 genotype: SRSF2 P95H/wt) | cell viability (K562; SRSF2 genotype: SRSF2 wt/wt) | cell viability (MARIMO; SRSF2 genotype: SRSF2 P95H/wt) | cell viability (MARIMO; SRSF2 genotype: SRSF2 wt/wt) | cell viability (MOLM14; SRSF2 genotype: SRSF2 P95H/wt) | cell viability (MOLM14; SRSF2 genotype: SRSF2 wt/wt) | cell viability (OCI-AML2; SRSF2 genotype: P95H/wt) | cell viability (OCI-AML2; SRSF2 genotype: wt/wt) |
| --- | --- | --- | --- | --- | --- | --- | --- | --- |
| O=C(O)/C=C/c1ccc(Cn2ccnc2)cc1 [Ozagrel HCl] | 97.6% | 96.3% | 92.8% | 109% | 98.8% | 103% | 92.6% | 105% |
| C=C1CC[C@H](O)C/C1=C/C=C1\CCC[C@]2(C)[C@@H]([C@H](C)/C=C/[C@H](C)C(C)C)CC[C@@H]12 [Vitamin D2 (Ergocalciferol)] | 103% and 100% | 102% | 101% | 104% | 93.4% | 102% | 100% | 98.3% |
| CNC(=O)c1cc(Oc2ccc(NC(=O)Nc3cc(C(C)(C)C)nn3-c3ccc4ncccc4c3)c(F)c2)ccn1 [DCC-2036 (Rebastinib)] | 28.3% and 35.4% | 27.5% | 11.8% | 4.62% | 1.63% | 1.54% | 3.03% | 14% |
| OCC1OC(Oc2ccc(O)cc2)C(O)C(O)C1O (stereo not drawn) [alpha-Arbutin] | 99.8% and 105% | 98.6% | 104% | 111% | 103% | 109% | 98.8% | 101% |
| O=C(NO)c1cnc(NC2(c3ccccc3)CC2)nc1 | 8.09% and 28.4% | 35.4% | 3.94% | 3.14% | 4.83% | 1.94% | 0.88% | 2.07% |
| Cc1cc(C)nc(O)n1.O=C(Nc1ccc([N+](=O)[O-])cc1)Nc1ccc([N+](=O)[O-])cc1 [Nicarbazin] | 100% and 101% | 110% | 97% | 106% | 103% | 101% | 120% | 97.1% |
| C[C@H](CCC(=O)O)[C@H]1CC[C@H]2[C@@H]3[C@@H](O)C[C@@H]4C[C@H](O)CC[C@]4(C)[C@H]3CC[C@]12C [Ursodiol (Actigal Urso)] | 95.3% and 97.4% | 96.6% | 103% | 98.9% | 99.4% | 100% | 98.1% | 99.7% |
| CC1CNC(=O)NC1=O (stereo not given) [Dihydrothymine] | 102% and 110% | 97.3% | 96.7% | 108% | 97.7% | 103% | 94% | 105% |
| CC(=O)OC1C[C@H](C)CCC1C(C)C (stereo partly drawn) [(1R)-(-)-Menthyl acetate] | 98% and 101% | 101% | 92.4% | 97.6% | 98.5% | 106% | 104% | 114% |
| c1cc2c(c3c1C[C@H]1c4cc5c(cc4CCN1C3)OCO5)OCO2 [Stylopine hydrochloride] | 90.4% and 91.9% | 91.4% | 97.7% | 96.3% | 88% | 94% | 92.8% | 97.5% |
| COC(=O)c1ccc(O)c(OC)c1 [Methyl Vanillate] | 101% and 96.9% | 102% | 90.7% | 104% | 103% | 103% | 95.2% | 107% |
| COc1cc2c(cc1O)C[C@H]1c3cc(O)c(OC)cc3CC[N@@+]1(C)C2 [Phellodendrine] | 104% and 97.8% | 102% | 98.9% | 98.7% | 111% | 102% | 101% | 96.4% |
| COc1ccccc1N1CCN(CC(O)COc2cccc3ccccc23)CC1 (stereo not given) [Naftopidil (Flivas)] | 74.1% and 86.9% | 79.5% | 66.2% | 71.5% | 64.1% | 72.3% | 83.5% | 84.6% |
| Nc1cccc2c1C(=O)N(C1CCC(=O)NC1=O)C2=O (stereo not given) [Pomalidomide] | 102% and 96.9% | 88% | 87.4% | 99% | 88.5% | 93.5% | 120% | 121% |
| O=C(/C=C/c1ccc(O)cc1)c1ccc(O)cc1O [Isoliquiritigenin] | 86.2% and 94.8% | 84.4% | 83.3% | 98.4% | 53.5% | 74.7% | 89% | 98% |
| CCCCCCCCCCCCCCCC(=O)OC [Methyl palmitate] | 103% and 99.7% | 100% | 99% | 92.7% | 103% | 97.7% | 102% | 98.1% |
| O=C(/C=C/C=C/c1ccc2c(c1)OCO2)N1CCCCC1 [Piperine (1-Piperoylpiperidine)] | 105% and 94.8% | 89.7% | 92.7% | 100% | 106% | 100% | 85.6% | 97.3% |
| COC(=O)C1=C(C)NC(C)=C(C(=O)OCCN2CCN(C(c3ccccc3)c3ccccc3)CC2)C1c1cccc([N+](=O)[O-])c1 (stereo not given) [Manidipine dihydrochloride (CV-4093)] | 60.3% and 62.1% | 53.6% | 67.1% | 68.6% | 55.2% | 57.7% | 42.5% | 46.8% |
| Nc1nc(Nc2ccc(S(N)(=O)=O)cc2)nn1C(=O)c1c(F)cccc1F | 41.2% and 43.9% | 31.2% | 10.8% | 7.19% | 3.09% | 0.41% | 2.63% | 12% |
| CCCCCOc1ccc(-c2ccc(-c3ccc(C(=O)N[C@H]4C[C@@H](O)[C@@H](O)NC(=O)[C@@H]5[C@@H](O)[C@@H](C)CN5C(=O)[C@H]([C@@H](C)O)NC(=O)[C@H]([C@H](O)[C@@H](O)c5ccc(O)cc5)NC(=O)[C@@H]5C[C@@H](O)CN5C(=O)[C@H]([C@@H](C)O)NC4=O)cc3)cc2)cc1 | 77.8% and 78.3% | 80.5% | 95.7% | 94.3% | 82.7% | 84.5% | 77.5% | 82.8% |

| SMILES | cell viability (K562; SRSF2 genotype: SRSF2 P95H/wt) | cell viability (K562; SRSF2 genotype: SRSF2 wt/wt) | cell viability (MARIMO; SRSF2 genotype: SRSF2 P95H/wt) | cell viability (MARIMO; SRSF2 genotype: SRSF2 wt/wt) | cell viability (MOLM14; SRSF2 genotype: SRSF2 P95H/wt) | cell viability (MOLM14; SRSF2 genotype: SRSF2 wt/wt) | cell viability (OCI-AML2; SRSF2 genotype: P95H/wt) | cell viability (OCI-AML2; SRSF2 genotype: wt/wt) |
| --- | --- | --- | --- | --- | --- | --- | --- | --- |
| Cc1ncc(CO)c(CO)c1O [Pyridoxine hydrochloride] | 104% and 103% | 111% | 104% | 112% | 105% | 110% | 104% | 96.7% |
| CC[C@@H](C)Nc1cc(C(=O)N[C@H]2C[C@H]3CC[C@@H](C2)N3c2ccc(C(=O)C3CC3)cn2)c(C)cc1C(N)=O | 19.1% and 26.9% | 23% | 32.8% | 28.5% | 2% | 2.43% | 14.2% | 21% |
| C[C@@H]1C[C@H]2[C@@H]3CCC4=CC(=O)C=C[C@]4(C)[C@@]3(Cl)[C@@H](O)C[C@]2(C)[C@@]1(OC(=O)c1ccco1)C(=O)CCl [Mometasone furoate] | 91.2% and 98.8% | 92.2% | 87.8% | 103% | 82.7% | 79% | 113% | 118% |
| CN1CCN(Cc2ccc(Nc3ncc(Cl)c(Nc4ccccc4S(=O)(=O)N(C)C)n3)cc2)CC1 | 42.8% and 43% | 47.6% | 30.3% | 4.7% | 11.3% | 0.64% | 2.24% | 10.3% |
| COC(=O)C1(C)CCC2(C(=O)O)CCC3(C)C(=CCC4C5(C)CC(O)C(O)C(C)(CO)C5CCC43C)C2C1 (stereo not given) [Phytolaccagenin] | 108% | 113% | 111% | 103% | 111% | 111% | 105% | 98.5% |
| COCCOc1cnc2ccn([C@H](C)c3nnc4c(F)cc(-c5cnn(C)c5)cn34)c(=O)c2c1 | 86.5% and 87.1% | 85.7% | 86.8% | 94.3% | 96.7% | 93.5% | 82% | 85.9% |
| CC(C)(C)OC(=O)N[C@@H]1CCCC[C@H]1N [(1R,2R)-trans-N-Boc-1,2-cyclohexanediamine] | 104% and 108% | 98.6% | 101% | 104% | 101% | 105% | 114% | 104% |
| CNC(=O)c1ccc(C)c(-n2c(C)cc(OCc3ccc(F)cc3F)c(Br)c2=O)c1 | 74% and 77.8% | 82.4% | 65.6% | 58.4% | 69.8% | 78.8% | 72.8% | 72.2% |
| C/C(=C\CO)CCC[C@H](C)CCC[C@H](C)CCCC(C)C [Phytol] | 97% and 93.1% | 96% | 89.1% | 103% | 85.5% | 92.6% | 80.5% | 82.6% |
| Cc1ccc(NC(=O)C2(c3ccc4c(c3)OC(F)(F)O4)CC2)nc1-c1cccc(C(=O)O)c1 [VX-809 (Lumacaftor)] | 108% and 106% | 112% | 115% | 113% | 109% | 106% | 106% | 122% |
| COc1ccccc1S(=O)(=O)Nc1ccc2c(c1)CN(C)C(=O)N2 | 81.5% and 75.9% | 76.5% | 48.9% | 46.6% | 33.4% | 34.5% | 27.1% | 40.2% |
| CC(C)=CCC[C@](C)(O[C@@H]1O[C@H](CO)[C@@H](O)[C@H](O)[C@H]1O)[C@H]1CC[C@]2(C)[C@@H]1[C@H](O)C[C@@H]1[C@@]3(C)CC[C@H](O[C@@H]4O[C@H](CO)[C@@H](O)[C@H](O)[C@H]4O[C@@H]4O[C@H](CO)[C@@H](O)[C@H](O)[C@H]4O)C(C)(C)[C@@H]3CC[C@]12C [Ginsenoside Rd] | 99.2% and 91.3% | 93.4% | 94% | 96.8% | 91.8% | 94.5% | 88% | 103% |
| CC(C)(C)c1cc(O)ccc1O | 99.8% and 100% | 93.8% | 21.6% | 0.51% | 48% | 54.4% | 37.9% | 29.7% |
| CO[C@H]1CC[C@H](N2C(=O)CNc3ncc(-c4ccc(C(C)(C)O)nc4)nc32)CC1 | 27.9% and 28% | 29.7% | 36.3% | 32.3% | 28.1% | 24.1% | 26% | 29.6% |
| CC(C)c1ccc(C=O)cc1 [4-Isopropylbenzaldehyde] | 94.1% and 90.8% | 92.4% | 94.5% | 99.9% | 86.2% | 94.9% | 89.9% | 93.4% |
| COc1ccc(O)cc1 [Mequinol] | 103% and 95.3% | 106% | 91.1% | 100% | 95.6% | 96.9% | 90.4% | 103% |
| CCc1cc(Nc2nc(-c3ccc(-n4cnc(C)c4)c(F)c3)cs2)c(C)cc1C | 96% and 99.5% | 91.5% | 93.8% | 101% | 96.6% | 93.9% | 94.2% | 91.9% |
| Cc1c(Cl)cccc1Nc1ccccc1C(=O)O [Tolfenamic acid] | 103% and 101% | 101% | 107% | 102% | 99.8% | 102% | 106% | 106% |
| CCS(=O)(=O)Nc1ccc2[nH]c(O)c(C(=Nc3ccc(CN4CCCCC4)cc3)c3ccccc3)c2c1 [Hesperadin] | 19.5% and 24% | 15.9% | 5.46% | 9.42% | 0.94% | 0.3% | 5.95% | 9.44% |
| COc1cc2c(cc1OC)CN(CCc1ccc(NC(=O)c3cc(OC)c(OC)cc3NC(=O)c3cnc4ccccc4c3)cc1)CC2 [Tariquidar] | 94.6% and 105% | 96.9% | 95.3% | 105% | 93.5% | 95.7% | 96.4% | 100% |
